Source: PubChem
Shown is part of a subset that was picked to be rich in hits.
NS1 inh: influenza NS1 inhibition. actives 0.4% (n = 270,000). Potency, µM (highest dose often 46.1 µM), for the others: at the top dose activity, positive = more growth; calls by dose curve; further: actives are rising curves; nearly all actives have a fitted effect of over 50% in size
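Recovery from NS1-induced slow growth read by OD600 in budding yeast switched to galactose assay medium (pH 6.0, -URA) at 1:100 dilution. Compound 23 nl per well; the matching strain lacking NS1 serves as control.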
Cruzain noTriton: blocks cruzain activity in detergent-free assay; purified cruzain, Z-FR-AMC fluorescence, no detergent; Potency, µM, for inactives: max response, negative = inhibition, usual class: inhibitors; P25779; actives 2.3% (n = 200,000); AID 1476;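 further: plate controls were enzyme without inhibitor for no effect and buffer without enzyme for full effect; nearly all actives have a fitted effect of over 40% in size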
Target sequence (P25779 123-467 limits assumed): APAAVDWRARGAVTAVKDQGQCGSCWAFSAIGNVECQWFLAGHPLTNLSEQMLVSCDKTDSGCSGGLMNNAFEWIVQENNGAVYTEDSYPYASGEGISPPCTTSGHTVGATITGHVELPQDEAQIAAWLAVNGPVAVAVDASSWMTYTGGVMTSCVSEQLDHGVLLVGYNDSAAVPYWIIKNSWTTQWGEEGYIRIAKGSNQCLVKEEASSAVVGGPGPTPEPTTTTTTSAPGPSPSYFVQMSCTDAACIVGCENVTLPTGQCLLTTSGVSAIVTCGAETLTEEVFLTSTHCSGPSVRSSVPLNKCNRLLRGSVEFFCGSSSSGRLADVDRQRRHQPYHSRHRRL
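Purified cruzain at 1.5 nM, pre-incubated 15 min with compound at room temperature in 100 mM sodium acetate pH 5.5, 5 mM DTT, 0.00005% Triton X-100. Reaction started with 2 uM Z-FR-AMC; AMC fluorescence increase over 60 s gives rate.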
Cruzain Triton: inhibitors of Trypanosoma cruzi cruzain with detergent; Potency, µM, for the others: max response, negative = inhibition, hits mostly inhibitors; actives 0.43% (n = 200,000); purified cruzain, Z-FR-AMC fluorescence, 0.01% Triton;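 further: plate controls were neutral wells for no effect and buffer without enzyme for full effect; nearly all actives have a fitted effect of over 40% in size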
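In this qHTS format, compounds are incubated with 1.5 nM cruzain for 15 min at room temperature before 2 uM Z-FR-AMC is added. Release of AMC is followed at 360/450 nm, and progress is taken as the 60 s fluorescence difference.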
The depositor's hits bear a star; ? = inconclusive; . = no result shown. Unless noted, the call rests on the fitted dose curve; in most records, active means well fitted curve in the direction sought with a large enough effect; inconclusive means small, poorly fitted or top-dose-only effect, or another doubt; inactive means no such curve, though single readings can be large; an effect the other way counts as inactive or inconclusive. Potency means the concentration at half of the fitted maximal effect.

SMILES	NS1 inh	Cruzain noTriton	Cruzain Triton
COc1ccc(CCNc2ncnc3c2c(-c2ccccc2)cn3-c2ccc(Cl)cc2)cc1OC	.	7%	1%
Cc1cc(C)cc(NC2=C(c3ccccc3)C(=O)c3ccccc32)c1	.	-18%	-8%
Cc1noc(C)c1-c1nc(NCc2cccs2)c2ccccc2n1	.	3%	-2%
COc1ccccc1NC(=O)NC1(C(=O)N2CCCCC2)CCCCC1	-11%	.	.
FC(F)(F)c1ccccc1-c1nccc(-n2ccnc2)n1	.	9%	10%
Cc1ccc(C(C)C)c(OCCSc2nc(-c3cccs3)nc3cc(=O)[nH]n23)c1	.	7.9µM*	1%
O=S(=O)(c1ccccc1)N1CCN(c2nc(-c3cccs3)nc3ccccc23)CC1	2%	16µM*	-8%
CC(C)(C)OC(=O)N1CCC[C@H]1C(O)(c1ccccc1)c1ccccc1	.	8%	1%
COc1cccc(NC(=O)c2ccc3nc(Cc4ccccc4)oc3c2)c1	.	-2%	-6%
COc1ccc(-c2cc(C#N)nc(N3CCNCC3)n2)cc1	4%	32µM*	-24%
Cc1nn(-c2ccccc2)c2sc(C(=O)O)cc12	-79%	-12%	3%
O=C(CSc1ccc(Cl)cc1)Nc1ccc(N2CCN(C(=O)c3ccco3)CC2)cc1	18%	-10%	-1%
CCN(c1ccccc1)S(=O)(=O)c1c(-c2ccc(C)cc2)csc1C(=O)OC	.	-2%	-7%
Cc1ccc2c(c1)NC(c1cccnc1)=NC(c1ccc(F)cc1)=N2	.	5%	-4%
CCOc1ccccc1NC(=O)Nc1ccc(Cl)cc1	?	-10%	-10%
Cc1ccccc1C(=O)Nc1ccc(-c2nc3ccc(C(=O)c4ccccc4)cc3[nH]2)cc1	-13%	13µM*	-2%
CC(C)CN(CCNC(=O)c1cc(-c2cccs2)nc2ccccc12)CC(C)C	.	5%	-2%
COCCN1CN=C(Nc2nc3ccccc3o2)NC1	8%	-1%	8%
CCOC(=O)C1CCN(C(=O)Cn2cnc3sc(C)c(S(=O)(=O)N4CCOCC4)c3c2=O)CC1	-15%	.	.
C/C(=N\NC(=O)C(=O)Nc1cccc(C(F)(F)F)c1)c1ccc(Cl)s1	8%	16µM*	0%
Cc1nc(-c2ccc(S(=O)(=O)NCc3ccc(N(C)C)cc3)cc2)co1	.	-10%	-5%
OC(CNCCC1C=Nc2ccccc21)Cn1c2ccc(Cl)cc2c2cc(Cl)ccc21 (stereo not given)	?	6.3µM*	-16%
Cc1ccc(-c2nnn(CC(=O)N(c3cccc(O)c3)C(C(=O)NC(C)(C)C)c3cccs3)n2)o1 (stereo not given)	-6%	6%	-7%
CCOC(=O)c1c(C#N)c(SCC(=O)Nc2ccc(OC)cc2)nc2c1CN(CC)CC2	9%	25µM*	-3%
N#C/C(=C(/O)COC(=O)c1ccc(Cl)c(S(=O)(=O)N2CCOCC2)c1)c1nc2ccccc2[nH]1	?	-27%	-2%
SMILES	NS1 inh	Cruzain noTriton	Cruzain Triton
Cc1ccccc1CN1C(=O)C(O)(CC(=O)c2cccc(Br)c2)c2ccccc21 (stereo not given)	.	-25%	-5%
Cn1c(O)c(C2=c3ccccc3=NC2=O)sc1=Nc1ccc(Cl)cc1	11%	25µM*	-10%
CCc1ccc(/C=C2/SC(=S)N(CC(=O)Nc3nc4ccccc4s3)C2=O)cc1	10%	3.2µM*	-8%
CN(C)c1ccc(NC(=O)c2sc(SCC(=O)Nc3ccc(Br)cc3)nc2N)cc1	22%	10µM*	6%
c1ccc(CCNC2=NCCS2)cc1	3%	.	.
Cc1ccc(C(=O)NCC(=O)OCC(=O)c2cc(C)n(Cc3ccco3)c2C)cc1	9%	-1%	-30%
CCOC(=O)c1c(NC(=O)COc2ccccc2Br)sc2c1CCCCC2	.	2%	-6%
Nc1nc(NC(=O)c2cccc(S(=O)(=O)N3CCCCCC3)c2)nc(-c2ccccc2)n1	10%	20µM*	0%
CCn1cc(S(=O)(=O)CC(=O)Nc2ccc(C)cc2)c2ccccc21	-5%	-8%	-3%
O=C(Cn1c(NCCO)nc2ccccc21)NCC(F)(F)F	2%	.	.
O=C(Nc1ccccc1-c1nnn(CC(=O)N2CCCc3ccccc32)n1)c1ccc(Cl)cc1	3%	32µM*	-6%
NCCC[C@@H](CC(=O)N[C@@H]1CCCC[C@H]1C(=O)N[C@H](CC(=O)N[C@@H](CCC(=O)O)CC(=O)O)Cc1ccccc1)NC(=O)C[C@H](Cc1ccccc1)NC(=O)[C@@H]1CCCC[C@H]1N	.	?	2%
O=C(c1ccco1)[C@@H]1[C@@H]2C(=O)N(c3ccc(Br)cc3)C(=O)[C@@H]2C2c3ccccc3C=CN21 (stereo not given in full)	2%	13µM*	-4%
Cc1cccc(C)c1NC(=O)COc1cccc(/C=N/NC(=O)C(=O)NCc2ccccc2)c1	4%	25µM*	7%
CCOC(=O)CC(SP(=O)(OC)OC)C(=O)OCC (stereo not given)	.	4%	7%
COc1cccc(Cn2c(=O)cnc3cnc(N(C)C)nc32)c1	.	-9%	-8%
O=C1CC(c2nc3ccccc3n2Cc2c(F)cccc2Cl)CN1c1cccc(C(F)(F)F)c1 (stereo not given)	.	-5%	0%
CN1/C(=C\C(=S)NC(=O)c2cccc(Br)c2)C(C)(C)c2ccccc21	26%	?	3.5µM*
Cc1ccc(-n2nc(CO)c(C(=O)NCc3cccnc3)n2)cc1C	.	0%	-3%
CCC(Cc1ccccc1)NC(=O)c1ccc2nc(N3CCC(C)CC3)sc2c1 (stereo not given)	.	1%	-2%
COc1cc2c(cc1NC(=O)CSc1nnnn1-c1ccccc1)oc1ccccc12	-33%	32µM*	4%
CCc1ccc(-n2nc3ccc(NC(=O)c4ccc5c(c4)OCO5)cc3n2)cc1	3%	10µM*	-1%
COc1ccc2c(c1)N(C[C@@H](C)CN(C)C)c1ccccc1S2	.	-5%	-2%
CCc1c(O)nc(SCC(=O)Nc2ccc3c(c2)CCC3)[nH]c1=O	?	-12%	1%
Cn1c(=O)c(-c2cc(F)cc(F)c2)nc2cnc(N3CCNCC3)nc21	.	8%	-5%
SMILES	NS1 inh	Cruzain noTriton	Cruzain Triton
O=C(Cn1c(=O)oc2ccccc21)Nc1nc(-c2ccc(Br)cc2)cs1	-8%	16µM*	1%
COc1cccc(-c2nc(N3CCN(Cc4ccccc4)CC3)c3ccccc3n2)c1O	2%	-4%	-12%
COc1ccc(/C=C/C(=O)Oc2ccc(/C=N\NC(=O)c3ccc(F)cc3)cc2)cc1	9%	7.9µM*	0%
CC(C)C[C@H](NC(=O)c1nc[nH]c1C(=O)NCC(=O)OC(C)(C)C)C(=O)OCc1ccccc1	-5%	.	.
CCN1CCN(Cc2c(O)ccc3oc(C)c(C(=O)Nc4cccc(C(F)(F)F)c4)c23)CC1	.	0%	-5%
C[C@@H]1CCC2[C@](C)(CO)[C@@H](O)CC[C@]2(C)[C@]12CCC(CO)(CCO)O2 (stereo not given in full)	.	4%	5%
